What all share (experiment): qHTS profiling for inhibitors of Plasmodium falciparum proliferation (AID 504749); also: nearly all actives have a fitted effect of over 60% in size
What all share (conditions): P. falciparum in erythrocytes, SYBR Green DNA, 72 h; series mostly up to 28.7 µM
Background: In qHTS, concentration-response curves come from the screen itself.

For one assay, the system named is N140. A digest of the protocol: (§1)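 Three-day growth assay of blood-stage parasites in erythrocytes (0.3% parasitemia, 2.5% hematocrit) at 37 C, 5% CO2, quantified by SYBR Green DNA staining after overnight detergent lysis.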
The next assay relates to P93_24. A digest of the protocol: as §1
In a further assay the test system is P94_40. A digest of the protocol:
as §1

The test system of another assay is PAD. A digest of the protocol:
as §1

A further assay has as its system PC15. A digest of the protocol:
as §1

Another assay relates to PC26. An outline of the steps: as §1
Another assay has as its system PC49. An outline of the steps:
as §1

Another assay relates to SC27B. An outline of the steps:
as §1

The next assay deals with TAB109. An outline of the steps: as §1
A further assay relates to TAB113. A digest of the protocol:
as §1

Results filed as inconclusive are left out. The source made the active and inactive calls. Calls follow the shape of the dose curve; as a rule, active = well fitted inhibition curve with a large enough effect; inconclusive = small, poorly fitted or top-dose-only effect; inactive = flat fitted curve, though single readings scatter.
Potency is read from the fitted curve at half-maximal effect.

Regarding `COc1ccc(Cl)cc1C(=O)NCCc1ccc(S(=O)(=O)NC(=O)NC2CCCCC2)cc1`, the Potency result in the assay on N140, in the assay with P93_24, with P94_40, in the assay with PAD, in the assay with PC15 and with PC26 was “inactive” in each case. The Potency entry with PC49, in the assay with SC27B, in the assay on TAB109 and with TAB113 was “inactive” throughout.

As for `Cc1cc(C(C#N)c2ccc(Cl)cc2)c(Cl)cc1NC(=O)c1cc(I)cc(I)c1O` (stereo unspecified), the Potency entry with N140, in the assay on P93_24, with P94_40, in the assay on PAD, in the assay on PC15 and in the assay with PC26 was “inactive” throughout. The Potency result in the assay with PC49, in the assay on SC27B, with TAB109 and in the assay on TAB113 was “inactive” throughout.

Consider `CC1=C(CC(=O)O)c2cc(F)ccc2/C1=C\c1ccc(S(C)=O)cc1` (stereo unspecified), for which the Potency entry in the assay on N140, with P93_24, in the assay on P94_40, with PAD, in the assay with PC15 and in the assay on PC26 was “inactive” throughout. The Potency result in the assay on PC49, in the assay on SC27B, in the assay on TAB109 and in the assay with TAB113 was “inactive” throughout.

Consider `O=C1O[C@H]([C@@H](O)CO)C(O)=C1O`, for which the Potency entry in the assay with N140, in the assay on P93_24, in the assay on P94_40, with PAD, in the assay with PC15 and with PC26 was “inactive” throughout. Also, the Potency entry in the assay on PC49, in the assay with SC27B, in the assay with TAB109 and in the assay with TAB113 was “inactive” each time.

As for `CCC(=O)Nc1ccc(O)cc1`, the Potency entry in the assay on N140, in the assay with P93_24, in the assay with P94_40, with PAD, in the assay on PC15 and in the assay on PC26 was “inactive” each time. Further, the Potency entry with PC49, in the assay on SC27B, in the assay on TAB109 and in the assay on TAB113 was “inactive” in each case.

Take `C[C@@H]1CN(c2c(F)c(F)c3c(=O)c(C(=O)O)cn(C4CC4)c3c2F)C[C@H](C)N1`: the Potency result with N140, in the assay with P93_24, in the assay on P94_40, in the assay with PAD, with PC15 and in the assay with PC26 was “inactive” throughout. Further, the Potency result in the assay with PC49, in the assay with SC27B, with TAB109 and in the assay with TAB113 was “inactive” in each case.

Consider `C[C@H](N)[C@H](O)c1cccc(O)c1`, for which the Potency entry in the assay on N140, in the assay with P93_24, with P94_40, with PAD, in the assay on PC15 and in the assay on PC26 was “inactive” each time. For the same compound, the Potency result in the assay with PC49, with SC27B, in the assay on TAB109 and with TAB113 was “inactive” each time.

For the compound `CCCCOc1cc(C(=O)OCCN(CC)CC)ccc1N`, the Potency result in the assay with N140, in the assay on P93_24, in the assay with P94_40, in the assay on PAD, with PC15 and with PC26 was “inactive” throughout. The Potency entry with PC49, with SC27B, with TAB109 and in the assay with TAB113 was “inactive” in each case.

Consider `Cc1cccc(C)c1NC(=O)CN(CC(=O)O)CC(=O)O`, for which the Potency entry with N140, in the assay with P93_24, in the assay with P94_40, in the assay on PAD, in the assay on PC15 and in the assay with PC26 was “inactive” throughout. Moreover, the Potency entry in the assay with PC49, in the assay on SC27B, in the assay on TAB109 and in the assay with TAB113 was “inactive” throughout.

For the compound `COc1ccccc1O`, the Potency result in the assay on N140, in the assay with P93_24, with P94_40, in the assay with PAD, in the assay with PC15 and in the assay with PC26 was “inactive” throughout. Besides, the Potency result in the assay with PC49, with SC27B, in the assay with TAB109 and in the assay on TAB113 was “inactive” throughout.

For the compound `Cc1ncc(COP(=O)(O)O)c(C=O)c1O`, the Potency result with N140, in the assay with P93_24, in the assay on P94_40, in the assay on PAD, with PC15 and in the assay on PC26 was “inactive” each time. For the same compound, the Potency entry in the assay with PC49, with SC27B, with TAB109 and with TAB113 was “inactive” throughout.

Take `CC1(C)[C@@H]2CC[C@@]1(C)C(=O)C2`: the Potency result in the assay on N140, with P93_24, with P94_40, with PAD, with PC15 and in the assay with PC26 was “inactive” in each case. Further, the Potency entry in the assay on PC49, in the assay with SC27B, in the assay with TAB109 and in the assay with TAB113 was “inactive” throughout.

Take `N[C@@H](CSCCCO)C(=O)O`: the Potency entry in the assay on N140, with P93_24, in the assay with P94_40, in the assay with PAD, with PC15 and with PC26 was “inactive” in each case. In addition, the Potency result in the assay with PC49, in the assay on SC27B, in the assay on TAB109 and in the assay on TAB113 was “inactive” each time.

For `Cc1cc(N)c2ccccc2[n+]1CCCCCCCCCC[n+]1c(C)cc(N)c2ccccc21`, the Potency in the assay with N140 was 251 nM (active); in the assay with P93_24, 70.8 nM (active); in the assay on P94_40 it was 7080 nM (active); in the assay with PAD, 2240 nM (active); in the assay on PC15, 282 nM (active); with PC26 it was 510 nM (active). Besides, the Potency in the assay on PC49 was 126 nM (active); with SC27B it was 0.0316 nM (active); with TAB109 it was 4470 nM (active); with TAB113, 126 nM (active).

In the case of `CC12CCC(CC1)C(C)(C)O2`, the Potency entry in the assay with N140, in the assay on P93_24, with P94_40, with PAD, in the assay on PC15 and in the assay on PC26 was “inactive” in each case. Further, the Potency result with PC49, in the assay with SC27B, with TAB109 and in the assay on TAB113 was “inactive” each time.

As for `CC(=O)Oc1ccc(C2(c3ccc(OC(C)=O)cc3)C(=O)Nc3ccccc32)cc1`, the Potency entry in the assay on N140, in the assay on P93_24, in the assay on P94_40, in the assay on PAD, in the assay with PC15 and with PC26 was “inactive” throughout. Besides, the Potency result with PC49, with SC27B, with TAB109 and in the assay with TAB113 was “inactive” throughout.

Regarding `O=C(Oc1ccccc1C(=O)O)c1ccccc1O`, the Potency entry in the assay with N140, in the assay with P93_24, in the assay with P94_40, in the assay with PAD, with PC15 and with PC26 was “inactive” each time. In addition, the Potency entry in the assay on PC49, in the assay on SC27B, in the assay on TAB109 and in the assay on TAB113 was “inactive” throughout.

With `Cc1ccc(C(C)C)cc2c(C)ccc1-2`, the Potency result in the assay with N140, in the assay on P93_24, in the assay with P94_40, in the assay with PAD, with PC15 and in the assay with PC26 was “inactive” throughout. The Potency entry in the assay on PC49, in the assay on SC27B, in the assay on TAB109 and in the assay on TAB113 was “inactive” throughout.

In the case of `NCCNCCNCCNCCN`, the Potency result with N140, in the assay with P93_24, in the assay on P94_40, with PAD, in the assay on PC15 and with PC26 was “inactive” in each case. Moreover, the Potency result in the assay with PC49, in the assay on SC27B, with TAB109 and in the assay on TAB113 was “inactive” each time.

For the compound `O=S(=O)(O)c1cc(I)c(O)c2ncccc12`, the Potency result in the assay on N140, with P93_24, with P94_40, in the assay on PAD, in the assay on PC15 and with PC26 was “inactive” each time. Moreover, the Potency entry with PC49, with SC27B, in the assay on TAB109 and in the assay on TAB113 was “inactive” each time.

`CCN(CC)CCNC(=O)c1c(C)[nH]c(/C=C2\C(=O)Nc3ccc(F)cc32)c1C`: the Potency in the assay with N140 was 8910 nM (active); in the assay on P93_24 it was 6310 nM (active); in the assay with P94_40, 7940 nM (active); in the assay on PAD, 5010 nM (active); in the assay on PC15, 8910 nM (active); in the assay on PC26, 5360 nM (active). Moreover, the Potency in the assay on SC27B was 12600 nM (active); in the assay on TAB109 it was 8910 nM (active); in the assay on TAB113, 10000 nM (active).

`CC(C)(C)C(=O)NCCCC(=O)O`: the Potency result with N140, with P93_24, in the assay on P94_40, with PAD, in the assay on PC15 and in the assay with PC26 was “inactive” in each case. For the same compound, the Potency result with PC49, in the assay with SC27B, in the assay on TAB109 and in the assay on TAB113 was “inactive” throughout.

Regarding `CCCCCCCCCCCCOS(=O)(=O)O`, the Potency entry in the assay with N140, in the assay on P93_24, in the assay with P94_40, in the assay with PAD, in the assay with PC15 and in the assay on PC26 was “inactive” throughout. The Potency entry in the assay with PC49, in the assay on SC27B, with TAB109 and with TAB113 was “inactive” each time.

`CNC(=O)Oc1ccc2c(c1)[C@]1(C)CCN(C)[C@@H]1N2C`: the Potency in the assay on N140 was 1780 nM (active); in the assay with P93_24, 1580 nM (active); with P94_40 it was 1580 nM (active); with PAD, 1410 nM (active); in the assay with PC15 it was 1780 nM (active); in the assay with PC49 it was 2000 nM (active). Further, the Potency in the assay on TAB109 is 2240 nM (active).

The values are drawn from PubChem BioAssay (NCATS).
